Assay results: PubChem BioAssay AID1159580 (chemical genetic matrix, 2015)
Hit rate of the full screen: of about 5,500 compounds, about 2,000 (36%) were called active. Inconclusive results (about 18%) are left out. No stated cut-off is given here; in the data, active means normalized growth mostly below about 0.91 (no sharp cut-off); inconclusive means no clear call, values can overlap the other calls; inactive means mostly above about 0.92. The list shows a part of the results.

Assay: chemical genetic growth profiling, strain panel (AID 1159580);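 further: tested at 20 µM; growth read once vehicle control cultures reached saturation at 30 °C; 1 = growth at the plate median or of vehicle wells; lower values mean less growth of the strain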
Conditions: S. cerevisiae deletion strains, growth OD
[1] = locus YAR019C, strain CDC15, hits give low values
[2] = locus YBL105C, strain PKC1, hits give low values
[3] = locus YBR135W, strain CKS1, hits give low values
[4] = locus YBR136W, strain MEC1, hits give low values
[5] = locus YBR160W, strain CDC28, hits give low values
[6] = locus YDL017W, strain CDC7, hits give low values
[7] = locus YDL028C, strain MPS1, hits give low values
[8] = locus YDL101C, strain DUN1, hits give low values
[9] = locus YDL108W, strain KIN28, hits give low values
[10] = locus YDL132W, strain cdc53, hits give low values
[11] = locus YDL214C, strain PRR2, hits give low values
[12] = locus YDR052C, strain DBF4, hits give low values
[13] = locus YDR054C, strain cdc34, hits give low values
[14] = locus YDR477W, strain SNF1, hits give low values
[15] = locus YER123W, strain YCK3, hits give low values
[16] = locus YER133W, strain GLC7, hits give low values
[17] = locus YFL009W, strain cdc4, hits give low values
[18] = locus YFL029C, strain CAK1, hits give low values
[19] = locus YFR003C, strain YPI1, hits give low values
[20] = locus YFR019W, strain FAB1, hits give low values
[21] = locus YFR028C, strain CDC14, hits give low values
[22] = locus YGR040W, strain KSS1, hits give low values
[23] = locus YGR052W, strain FMP48, hits give low values
[24] = locus YGR092W, strain DBF2, hits give low values
[25] = locus YHR030C, strain SLT2, hits give low values
[26] = locus YHR079C, strain IRE1, hits give low values
[27] = locus YHR082C, strain KSP1, hits give low values
[28] = locus YHR205W, strain SCH9, hits give low values
[29] = locus YIL147C, strain SLN1, hits give low values
[30] = locus YJL095W, strain BCK1, hits give low values
[31] = locus YJL128C, strain PBS2, hits give low values
[32] = locus YJL157C, strain FAR1, hits give low values
[33] = locus YJR016C, strain ILV3, hits give low values
[34] = locus YJR066W, strain TOR1 (second series), hits give low values
[35] = locus YJR066W, strain TOR1, hits give low values
[36] = locus YKL048C, strain ELM1, hits give low values
[37] = locus YKL067W, strain YNK1, hits give low values
[38] = locus YKL101W, strain HSL1, hits give low values
[39] = locus YKL193C, strain SDS22, hits give low values
[40] = locus YKL203C, strain TOR2, hits give low values
[41] = locus YLR113W, strain HOG1, hits give low values
[42] = locus YLR133W, strain CKI1, hits give low values
[43] = locus YLR403W, strain SFP1, hits give low values
[44] = locus YML070W, strain DAK1, hits give low values
[45] = locus YMR001C, strain CDC5, hits give low values
[46] = locus YMR205C, strain PFK2 (second series), hits give low values
[47] = locus YMR277W, strain FCP1, hits give low values
[48] = locus YNL006W, strain LST8, hits give low values
[49] = locus YNL020C, strain ARK1, hits give low values
[50] = locus YNL161W, strain CBK1, hits give low values
[51] = locus YNL183C, strain NPR1, hits give low values
[52] = locus YNL207W, strain RIO2, hits give low values
[53] = locus YNL222W, strain SSU72, hits give low values
[54] = locus YNL307C, strain MCK1 (second series), hits give low values
[55] = locus YOL078W, strain AVO1, hits give low values
[56] = locus YOL136C, strain PFK27, hits give low values
[57] = locus YOR061W, strain CKA2, hits give low values
[58] = locus YOR119C, strain RIO1, hits give low values
[59] = locus YOR231W, strain MKK1, hits give low values
[60] = locus YOR329C, strain SCD5, hits give low values
[61] = locus YPL031C, strain PHO85, hits give low values
[62] = locus YPL153C, strain RAD53, hits give low values
[63] = locus YPL204W, strain HRR25, hits give low values
[64] = locus YPL209C, strain IPL1, hits give low values
[65] = locus YPL256C, strain CLN2, hits give low values
[66] = locus YPR025C, strain CCL1, hits give low values
[67] = locus YPR106W, strain ISR1, hits give low values
[68] = locus YPR111W, strain DBF20, hits give low values
[69] = strain NNK1, hits give low values
[70] = strain TSCII, hits give low values

Measured: normalized growth

CC(=O)Nc1ccc(/C=C/[N+](=O)[O-])cc1
active: [20] 0.629 | [25] 0.697 | [41] 0.628 | [65] 0.642
inactive: [1] 0.977 | [2] 0.972 | [3] 0.976 | [4] 0.964 | [5] 0.98 | [6] 0.98 | [7] 0.973 | [8] 0.994 | [9] 0.972 | [10] 0.975 | [11] 0.857 | [12] 0.98 | [13] 0.974 | locus YDR226W, strain ADK1, hits give low values 0.975 | [14] 0.809 | [15] 0.679 | [16] 0.806 | [17] 0.974 | [18] 0.962 | [19] 0.982 | [21] 0.972 | [22] 0.807 | [23] 0.843 | [24] 0.816 | [26] 0.809 | [27] 0.804 | [28] 0.723 | [29] 0.97 | [30] 0.78 | [31] 0.969 | [32] 0.844 | [33] 0.981 | [34] 0.732 | [35] 0.684 | [36] 0.864 | [37] 0.852 | [38] 0.795 | [39] 0.977 | [40] 0.852 | [42] 0.861 | [43] 0.818 | [44] 0.804 | [45] 0.971 | [46] 0.868 | [47] 0.976 | [48] 0.996 | [49] 0.88 | [50] 0.973 | [51] 0.782 | [52] 0.978 | [53] 0.975 | [54] 0.78 | [55] 0.97 | [56] 0.829 | [57] 0.882 | [58] 0.855 | [59] 0.786 | [60] 0.985 | [61] 0.794 | [62] 0.776 | [63] 0.791 | [64] 0.98 | [66] 0.982 | [67] 0.988 | [68] 0.984 | [69] 0.999 | [70] 0.969

C=CCOc1ccc(/C=C/[N+](=O)[O-])cc1
active: [1] 0.0985 | [2] 0.0881 | [3] 0.0822 | [4] 0.095 | [5] 0.0851 | [6] 0.0853 | [7] 0.0971 | [8] 0.108 | [9] 0.1 | [10] 0.0933 | [11] 0.0888 | [12] 0.0837 | [13] 0.0953 | [14] 0.104 | [15] 0.105 | [16] 0.096 | [17] 0.0895 | [18] 0.094 | [19] 0.0875 | [20] 0.0967 | [21] 0.0822 | [22] 0.0972 | [23] 0.116 | [24] 0.106 | [25] 0.12 | [26] 0.118 | [27] 0.124 | [28] 0.00436 | [29] 0.116 | [30] 0.124 | [31] 0.154 | [32] 0.0842 | [33] 0.0828 | [34] 0.0922 | [35] 0.118 | [36] 0.107 | [37] 0.0924 | [38] 0.0997 | [39] 0.0826 | [40] 0.104 | [41] 0.147 | [42] 0.102 | [43] -0.00907 | [44] 0.0908 | [45] 0.0861 | [46] 0.095 | [47] 0.0876 | [48] 0.0846 | [49] 0.0937 | [50] 0.0814 | [51] 0.127 | [52] 0.0904 | [53] 0.0824 | [54] 0.102 | [55] 0.083 | [56] 0.0949 | [57] 0.0943 | [58] 0.112 | [59] 0.109 | [60] 0.0843 | [61] 0.102 | [62] 0.0983 | [63] 0.0984 | [64] 0.0828 | [65] 0.134 | [66] 0.0851 | [67] 0.0928 | [68] 0.154 | [69] 0.1 | [70] 0.0928
